{"source": "the antibiotic and cytotoxicity screens of Wong et al. (2023)", "note": "The whole screen tested about 39,000 compounds, of which about 3,300 (8.5%) were called active. What follows is part of a selection rich in actives, with near analogues and random picks from the rest."}
{"system": "HepG2", "assay": "cytotoxicity call (relative viability < 0.9)", "conditions": "10 µM"}
{"smiles": "O=C(C[C@@H]1CC[C@H]2[C@@H](COC[C@@H](O)CN2C(=O)c2ccccn2)O1)NC1CCC1", "cytotoxicity call": "inactive"}
{"smiles": "Cc1ccc(S(=O)(=O)N(C)C[C@@H]2OCCCC[C@H](C)Oc3ccc(NC(=O)Nc4ccc(C(F)(F)F)cc4)cc3C(=O)N([C@H](C)CO)C[C@H]2C)cc1", "cytotoxicity call": "inactive"}
{"smiles": "C[C@@H]1CCCCO[C@H](CN(C)C)[C@H](C)CN([C@@H](C)CO)C(=O)c2cc(NC(=O)Nc3ccc(C(F)(F)F)cc3)ccc2O1", "cytotoxicity call": "active"}
{"smiles": "CC(C)NC(=O)N(C)C[C@H]1Oc2ccc(NC(=O)C3CCCCC3)cc2CC(=O)N([C@H](C)CO)C[C@H]1C", "cytotoxicity call": "inactive"}
{"smiles": "C[C@H](CO)N1C[C@H](C)[C@H](CN(C)Cc2ccc(Oc3ccccc3)cc2)Oc2c(NC(=O)Nc3ccc4c(c3)OCO4)cccc2C1=O", "cytotoxicity call": "active"}
{"smiles": "C[C@H]1CCCCO[C@H](CN(C)S(C)(=O)=O)[C@@H](C)CN([C@@H](C)CO)C(=O)c2cc(NS(C)(=O)=O)ccc2O1", "cytotoxicity call": "inactive"}
{"smiles": "CC(C)(C)[S@@](=O)N1Cc2cc(C(=O)N[C@H]3CCN(Cc4ccccc4)C3)nc(-c3cccc(-c4cccnc4)c3)c2[C@H]1CCO", "cytotoxicity call": "inactive"}
{"smiles": "Cc1noc(C)c1NC(=O)Nc1ccc2c(c1)C(=O)N([C@H](C)CO)C[C@@H](C)[C@H](CN(C)Cc1ccccc1)OCCCC[C@@H](C)O2", "cytotoxicity call": "inactive"}
{"smiles": "C[C@H](CO)N1C[C@H](C)[C@H](CN(C)Cc2ccc(C(F)(F)F)cc2)Oc2ccc(NC(=O)NC3CCCCC3)cc2C1=O", "cytotoxicity call": "inactive"}
{"smiles": "C[C@H](CO)N1C[C@H](C)[C@H](CN(C)Cc2ccc(C(=O)O)cc2)Oc2c(NC(=O)C3CCOCC3)cccc2C1=O", "cytotoxicity call": "inactive"}
{"smiles": "C[C@H](CO)N1C[C@H](C)[C@@H](CN(C)C(=O)Nc2ccc3c(c2)OCO3)OCCCC[C@H](C)Oc2ccc(NC(=O)NC3CCCCC3)cc2C1=O", "cytotoxicity call": "inactive"}
{"smiles": "COc1ccc2c3c([nH]c2c1)[C@@H](CO)N(Cc1ccncc1)C[C@]13CCN(CC1)Cc1ccc(cc1)-c1ccccn1", "cytotoxicity call": "inactive"}
{"smiles": "CC(=O)c1ccc2c(c1)N(CCCN1CCN(CCO)CC1)c1ccccc1S2.O=C(O)C=CC(=O)O", "cytotoxicity call": "inactive"}
{"smiles": "COc1ccc(S(=O)(=O)Nc2ccc3c(c2)CC(=O)N([C@H](C)CO)C[C@@H](C)[C@@H](CN(C)C)O3)cc1", "cytotoxicity call": "active"}
{"smiles": "C[C@@H]1CN([C@H](C)CO)C(=O)c2cc(NC(=O)Cc3cn(C)c4ccccc34)ccc2O[C@H]1CN(C)C(=O)Nc1ccc(C(F)(F)F)cc1", "cytotoxicity call": "active"}
{"smiles": "Cc1ccc(S(=O)(=O)Nc2ccc3c(c2)C(=O)N([C@H](C)CO)C[C@H](C)[C@@H](CN(C)Cc2ccc(Cl)c(Cl)c2)OCCCC[C@H](C)O3)cc1", "cytotoxicity call": "inactive"}
{"smiles": "C[C@@H]1CCCCO[C@@H](CN(C)C(=O)c2ccccc2)[C@@H](C)CN([C@@H](C)CO)C(=O)c2cc(NC(=O)NC3CCCCC3)ccc2O1", "cytotoxicity call": "inactive"}
{"smiles": "C[C@@H]1CN([C@H](C)CO)C(=O)c2cc(NC(=O)Nc3ccc(C(F)(F)F)cc3)ccc2O[C@@H](C)CCCCO[C@H]1CN(C)Cc1ccccc1", "cytotoxicity call": "active"}
{"smiles": "Cc1ccc(S(=O)(=O)Nc2cccc3c2O[C@H](CN(C)Cc2ccc(Oc4ccccc4)cc2)[C@@H](C)CN([C@@H](C)CO)C3=O)cc1", "cytotoxicity call": "inactive"}
{"smiles": "C[C@@H]1CCCCO[C@H](CN(C)S(=O)(=O)c2ccc(Cl)cc2)[C@@H](C)CN([C@H](C)CO)C(=O)c2cc(NC(=O)c3ccccc3)ccc2O1", "cytotoxicity call": "inactive"}
{"smiles": "C[C@H]1CN([C@@H](C)CO)C(=O)c2cccc(NC(=O)Nc3ccc(C(F)(F)F)cc3)c2O[C@@H]1CN(C)C(=O)NC1CCCCC1", "cytotoxicity call": "active"}
{"smiles": "Cc1noc(C)c1NC(=O)Nc1cccc2c1O[C@H](CN(C)C(=O)NC(C)C)[C@H](C)CN([C@@H](C)CO)C2=O", "cytotoxicity call": "inactive"}
{"smiles": "COc1ccc([Si](C)(C)[C@@H]2[C@@H](CCO)O[C@]3(C(=O)N(Cc4cccc(N5C(=O)COc6ccccc65)c4)c4ccccc43)[C@H]2C)cc1", "cytotoxicity call": "active"}
{"smiles": "O=C(C[C@@H]1C[C@H]2c3cc(NC(=O)NC4CCCC4)ccc3O[C@H]2[C@@H](CO)O1)NCc1ccc(-c2ccccc2)cc1", "cytotoxicity call": "inactive"}
{"smiles": "Cc1ccc(S(=O)(=O)N(C)C[C@@H]2OCCCC[C@H](C)Oc3ccc(NS(=O)(=O)c4ccc(F)cc4)cc3C(=O)N([C@@H](C)CO)C[C@H]2C)cc1", "cytotoxicity call": "active"}
{"smiles": "C[C@H](CO)N1C[C@H](C)[C@H](CN(C)S(=O)(=O)c2ccccc2)OCCCC[C@H](C)Oc2ccc(NC(=O)Nc3ccc(F)cc3)cc2C1=O", "cytotoxicity call": "inactive"}
{"smiles": "C[C@@H]1CN([C@H](C)CO)C(=O)c2cccc(NS(=O)(=O)c3cccs3)c2O[C@@H]1CN(C)CC1CC1", "cytotoxicity call": "inactive"}
{"smiles": "CN1C(=O)c2cc(NC(=O)Nc3ccccc3F)ccc2OC[C@@H]2O[C@H](CC(=O)NCc3ccc(-c4ccccc4)cc3)CC[C@@H]21", "cytotoxicity call": "inactive"}
{"smiles": "COc1ccc(-c2cnc3c(c2)C(=O)N([C@@H](C)CO)C[C@H](C)[C@@H](CN(C)C(=O)C2CCOCC2)O3)cc1", "cytotoxicity call": "inactive"}
{"smiles": "C[C@H](CO)N1C[C@H](C)[C@@H](CN(C)S(=O)(=O)c2ccc(Cl)cc2)OCCCC[C@H](C)Oc2ccc(NC(=O)Cc3ccccc3)cc2C1=O", "cytotoxicity call": "active"}
{"smiles": "COc1ccc(NC(=O)Nc2ccc3c(c2)C(=O)N([C@@H](C)CO)C[C@@H](C)[C@@H](CN(C)Cc2ccc(C(F)(F)F)cc2)OCCCC[C@H](C)O3)cc1", "cytotoxicity call": "active"}
{"smiles": "COCCOC(=O)N1C(=O)[C@@]2(c3cc(C#CCC(C(=O)OC)C(=O)OC)ccc31)[C@H](C(=O)N1CCCCCCC1)[C@H]1C(=O)O[C@H](c3ccccc3)[C@H](c3ccccc3)N1[C@@H]2c1ccc(O)cc1", "cytotoxicity call": "active"}
{"smiles": "C[C@@H]1CN([C@H](C)CO)C(=O)c2cc(NC(=O)CCCCCC(=O)Nc3ccccc3N)ccc2O[C@H]1CN(C)Cc1ccccc1", "cytotoxicity call": "inactive"}
{"smiles": "Cc1ccc(S(=O)(=O)Nc2ccc3c(c2)CC(=O)N([C@@H](C)CO)C[C@@H](C)[C@H](CN(C)Cc2ccc(-c4ccccc4)cc2)O3)cc1", "cytotoxicity call": "inactive"}
{"smiles": "C[C@H](CO)N1C[C@H](C)[C@@H](CN(C)S(C)(=O)=O)Oc2ccc(NC(=O)Nc3ccc(C(F)(F)F)cc3)cc2CC1=O", "cytotoxicity call": "inactive"}
{"smiles": "C[C@@H]1CCCCO[C@@H](CN(C)Cc2ccc(C(=O)O)cc2)[C@H](C)CN([C@H](C)CO)C(=O)c2cc(NC(=O)Nc3ccc4c(c3)OCO4)ccc2O1", "cytotoxicity call": "inactive"}
{"smiles": "COc1ccc2c3c([nH]c2c1)[C@@H](CO)N(Cc1ccc(cc1)Cl)C[C@]13CCN(CC1)Cc1nccs1", "cytotoxicity call": "inactive"}
{"smiles": "C[C@@H]1CN([C@H](C)CO)C(=O)c2cc(NS(=O)(=O)c3ccccc3)ccc2O[C@H]1CN(C)Cc1ccc(Oc2ccccc2)cc1", "cytotoxicity call": "inactive"}
{"smiles": "COc1ccc([Si](C)(C)[C@H]2[C@H](CCO)O[C@@]3(C(=O)N(Cc4ccc(N5C(=O)c6cccc7cccc5c67)cc4)c4ccccc43)[C@@H]2C)cc1", "cytotoxicity call": "active"}
{"smiles": "O=C(O)c1ccc2nc(O)c(=O)[nH]c2c1", "cytotoxicity call": "inactive"}
{"smiles": "COc1cc([C@@H]2c3cc4c(cc3[C@@H](O[C@@H]3O[C@@H]5CO[C@@H](C)O[C@H]5[C@H](O)[C@H]3O)[C@H]3COC(=O)[C@H]23)OCO4)cc(OC)c1O", "cytotoxicity call": "active"}
{"smiles": "C[C@H]1CCCCO[C@H](CN(C)Cc2ccccc2)[C@@H](C)CN([C@@H](C)CO)C(=O)c2cc(NC(=O)Nc3ccc(C(F)(F)F)cc3)ccc2O1", "cytotoxicity call": "active"}
{"smiles": "C[C@@H]1CCCCO[C@H](CN(C)S(=O)(=O)c2cn(C)cn2)[C@@H](C)CN([C@@H](C)CO)C(=O)c2cc(NS(=O)(=O)c3cn(C)cn3)ccc2O1", "cytotoxicity call": "inactive"}
{"smiles": "C[C@H](CO)N1C[C@H](C)[C@@H](CN(C)C(=O)c2cnccn2)Oc2ncc(/C=C/c3ccccc3)cc2C1=O", "cytotoxicity call": "inactive"}
{"smiles": "COc1ccc(NC(=O)N(C)C[C@@H]2OCCCC[C@H](C)Oc3ccc(NC(=O)Nc4ccc(C(F)(F)F)cc4)cc3C(=O)N([C@@H](C)CO)C[C@@H]2C)cc1", "cytotoxicity call": "inactive"}
{"smiles": "NCC(=O)NC1CCCCC1", "cytotoxicity call": "inactive"}
{"smiles": "COc1ccc(NC(=O)Nc2ccc3c(c2)C(=O)N([C@H](C)CO)C[C@H](C)[C@@H](CN(C)Cc2ccc4c(c2)OCO4)OCCCC[C@H](C)O3)cc1", "cytotoxicity call": "inactive"}
{"smiles": "CC(C)(C)S(=O)N1Cc2cc(C(=O)NCc3ccc4c(c3)OCO4)nc(-c3cccc(-c4cccc(F)c4)c3)c2[C@@H]1CCO", "note": "(some centres undefined)", "cytotoxicity call": "active"}
{"smiles": "COc1ccc(C#Cc2cnc3c(c2)C(=O)N([C@@H](C)CO)C[C@H](C)[C@H](CN(C)C(=O)CC2CC2)O3)cc1", "cytotoxicity call": "inactive"}
{"smiles": "Cc1ccc(C)c(S(=O)(=O)N2[C@@H]3CC[C@@H](C3)[C@H]2c2nc3cccc(OCc4ccc(F)cc4)c3[nH]2)c1", "cytotoxicity call": "inactive"}
{"smiles": "CCS(=O)(=O)N1CCNCC1", "cytotoxicity call": "inactive"}
{"smiles": "COc1ccc(S(=O)(=O)Nc2ccc3c(c2)C(=O)N([C@@H](C)CO)C[C@@H](C)[C@@H](CN(C)Cc2ccc(C(=O)O)cc2)OCCCC[C@@H](C)O3)cc1", "cytotoxicity call": "inactive"}
{"smiles": "CCS(=O)(=O)N1Cc2cc(C(=O)NCCOC)nc(-c3cccc(-c4ccncc4)c3)c2[C@H]1CCO", "cytotoxicity call": "inactive"}
{"smiles": "COc1ccc(NC(=O)Nc2ccc3c(c2)[C@H]2C[C@H](CC(=O)N4CCN(C)CC4)O[C@H](CO)[C@H]2O3)cc1", "cytotoxicity call": "inactive"}
{"smiles": "C[C@H]1CN([C@@H](C)CO)C(=O)c2cccc(NS(=O)(=O)c3ccc(Cl)cc3)c2O[C@H]1CN(C)Cc1ccc(C(=O)Nc2ccccc2N)cc1", "cytotoxicity call": "inactive"}
{"smiles": "C[C@@H]1CN([C@@H](C)CO)C(=O)c2cc(NC(=O)CCCCCC(=O)Nc3ccccc3N)ccc2O[C@@H]1CN(C)S(C)(=O)=O", "cytotoxicity call": "inactive"}
{"smiles": "C[C@H]1CN([C@@H](C)CO)C(=O)Cc2cc(NS(=O)(=O)c3cccs3)ccc2O[C@H]1CN(C)Cc1ccc(-c2ccccc2)cc1", "cytotoxicity call": "inactive"}
{"smiles": "NCC[C@H]1CC[C@H](NC(=O)C2CCC2)[C@@H](CO)O1", "cytotoxicity call": "inactive"}
{"smiles": "Cc1ccc(S(=O)(=O)N2C[C@@H](O)COC[C@@H]3O[C@@H](CC(=O)NCc4ccc5c(c4)OCO5)CC[C@H]32)cc1", "cytotoxicity call": "inactive"}
{"smiles": "C[C@@H]1CCCCO[C@@H](CN(C)S(=O)(=O)c2cn(C)cn2)[C@@H](C)CN([C@H](C)CO)C(=O)c2cc(NC(=O)c3ccncc3)ccc2O1", "cytotoxicity call": "inactive"}
{"smiles": "C[C@@H]1CCCCO[C@@H](CN(C)C(=O)NC2CCCCC2)[C@H](C)CN([C@@H](C)CO)C(=O)c2cc(NC(=O)NC3CCCCC3)ccc2O1", "cytotoxicity call": "inactive"}
{"smiles": "CC(C)NC(=O)N(C)C[C@@H]1OCc2cnnn2CCCC(=O)N([C@H](C)CO)C[C@H]1C", "cytotoxicity call": "inactive"}
{"smiles": "CCc1cccc(C(C)C)c1NC(=O)Nc1ccccc1", "cytotoxicity call": "inactive"}
{"smiles": "C[C@H](O)C#Cc1ccc2c(c1)O[C@@H](CN(C)C(=O)c1ccncc1)[C@H](C)CN([C@H](C)CO)S2(=O)=O", "cytotoxicity call": "inactive"}
{"smiles": "C[C@H](CO)N1C[C@H](C)[C@H](CN(C)Cc2ccc(Cl)c(Cl)c2)Oc2c(NC(=O)Nc3ccccc3)cccc2C1=O", "cytotoxicity call": "inactive"}
{"smiles": "C[C@@H]1CCCCO[C@H](CN(C)C(=O)c2ccncc2)[C@H](C)CN([C@@H](C)CO)C(=O)c2cc(NS(=O)(=O)c3ccc(Cl)cc3)ccc2O1", "cytotoxicity call": "inactive"}
